This note sets out measurements from PubChem BioAssay (NCATS).

Test [1] can be described thus: Drug repurposing screens with cells derived from glioblastoma tumor samples (AID 1345199). Also: nearly all actives have a fitted effect of over 40% in size. Also: potency is read from the fitted curve at half-maximal effect. As to activity, negative = cell killing: % is scaled to controls: 0 for no effect and ±100 for the full control effect. The following applies: GBM patient neurospheres viability, ATP luminescence, 48 h. In short, it runs like this:
(§1)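 Primary testing used CD133+ neurospheres from four GBM patients, seven concentrations, 48 h exposure and ATP-based viability; confirmation added three slower-growing patient lines.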

For the next test, the system named is astro (control astrocytes). The description is as above. The following applies: viability, ATP luminescence, 48 h; series mostly up to 45.9 µM. The method in brief: as §1
For test [2], the target named is Nuclear receptor subfamily 1 group I member 2 (Rattus norvegicus) (UniProt Q9R1A7). Briefly: qHTS assay for small molecule activators of the rat pregnane X receptor (rPXR) signaling pathway (AID 651751; call rule not given here; also: 0% is about no effect). As to conditions: rPXR reporter cells, luciferase (One-Glo), 24 h.
Chain of Nuclear receptor subfamily 1 group I member 2 (Rattus norvegicus) (Q9R1A7 whole entry, looked up): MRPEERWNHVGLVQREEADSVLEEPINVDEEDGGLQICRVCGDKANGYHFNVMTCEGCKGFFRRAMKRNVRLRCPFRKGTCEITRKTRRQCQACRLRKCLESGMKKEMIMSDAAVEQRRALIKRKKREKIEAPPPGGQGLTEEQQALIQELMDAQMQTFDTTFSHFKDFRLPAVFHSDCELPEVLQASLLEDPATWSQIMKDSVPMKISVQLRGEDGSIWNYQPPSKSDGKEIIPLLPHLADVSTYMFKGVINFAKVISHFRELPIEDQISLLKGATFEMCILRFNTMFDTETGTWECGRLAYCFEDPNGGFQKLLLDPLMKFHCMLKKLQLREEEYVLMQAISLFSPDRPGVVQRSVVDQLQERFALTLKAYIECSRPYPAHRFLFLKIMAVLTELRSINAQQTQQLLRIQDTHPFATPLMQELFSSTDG
Test [3] in a line: qHTS assay for small molecule activators of the human pregnane X receptor (PXR) signaling pathway (AID 720659; call rule not given here; also: 0% is about no effect). As to conditions: DPX-2 HepG2 CYP3A4-luciferase, 24 h; series mostly up to 92.3 µM. (Quantitative high-throughput screening tests each substance at several concentrations.)
The mark [4] stands for this setting: at 45.9 µM (top of the series), tumour line B.
The mark [5] stands for this setting: at 45.9 µM (top of the series), tumour line D.
[6] abbreviates: at 46.1 µM (top of the series), tumour line C.

Several values for one entry are separate records, joined by “and”; a condition that tells them apart may be missing. Equal entries are not always repeated. Inconclusive results are not listed. Activity calls are given as the source filed them. Unless noted, calls follow the shape of the dose curve; as a rule, active = well fitted inhibition curve with a large enough effect; inconclusive = small, poorly fitted or top-dose-only effect; inactive = flat fitted curve, though single readings scatter.

As for `Cc1ncc(COP(=O)(O)O)c(CN)c1O`, the values for the activity, negative = cell killing in test [1] (setting [4]), in test [1] (setting [5]) and in test [1] (setting [6]) were -10.4% (inactive), -17.3% (inactive) and -23.4% (inactive), respectively. Further, the Potency result in the test on astro was “inactive”.

As for `CC1=CC(=O)NS(=O)(=O)O1`, the activity, negative = cell killing was -5.56% (inactive) in test [1] (setting [4]), 0.134% (inactive) in test [1] (setting [5]) and -19.5% (inactive) in test [1] (setting [6]). Further, the Potency result with astro was “inactive”. Moreover, in test [2], the max response was 4.96% (inactive) and 0.0631% (inactive). Also, in test [3], the result was inactive.

With `CC/C=C\C/C=C\C/C=C\C/C=C\C/C=C\C/C=C\CCC(=O)O`, the activity, negative = cell killing is -3.27% (inactive) in test [1] (setting [4]), -12.5% (inactive) in test [1] (setting [5]) and -20.7% (inactive) in test [1] (setting [6]). Further, the Potency entry with astro was “inactive”.

As to `C[C@H](NCCc1ccc(O)cc1)[C@H](O)c1ccc(O)cc1`, the figures for the activity, negative = cell killing in test [1] (setting [4]), in test [1] (setting [5]) and in test [1] (setting [6]) were -2.5% (inactive), -20.4% (inactive) and -12.8% (inactive), respectively. For the same compound, the Potency entry in the test with astro was “inactive”.

Regarding `O=C(O)c1ccc(OCCn2ccnc2)cc1`, the activity, negative = cell killing in test [1] (setting [4]) is -11.4% (inactive); in test [1] (setting [5]), -25.4% (inactive); in test [1] (setting [6]) it was -11.9% (inactive). In the test with astro, the Potency entry is “inactive”.

As to `O=C(O)CCCC/C=C(\c1ccccc1)c1cccnc1`, the activity, negative = cell killing was -6.07% (inactive) in test [1] (setting [4]), -10.6% (inactive) in test [1] (setting [5]) and -17.1% (inactive) in test [1] (setting [6]). Also, in the test with astro, the Potency entry was “inactive”.

On to `O=C(O)/C=C/C(=O)Nc1ccc(S(=O)(=O)Nc2nccs2)cc1`, for which the activity, negative = cell killing in test [1] (setting [4]) was -4.39% (inactive); in test [1] (setting [5]) it was -8.87% (inactive); in test [1] (setting [6]) it was -5.24% (inactive). The Potency result in the test with astro was “inactive”.

For `CC1CCCCN1CCCOC(=O)c1ccccc1` (stereo not drawn), the activity, negative = cell killing in test [1] (setting [4]) was -12.2% (inactive); in test [1] (setting [5]) it was -13.7% (inactive); in test [1] (setting [6]), -1.82% (inactive). Moreover, the Potency entry with astro is “inactive”.

For `CO/N=C(/C(=O)N[C@@H]1C(=O)N2C(C(=O)O)=C(COC(N)=O)CS[C@H]12)c1ccco1`, the activity, negative = cell killing was 3.13% (inactive) and -9.26% (inactive) in test [1] (setting [4]); -9.35% (inactive) and -16.7% (inactive) in test [1] (setting [5]); 6.13% (inactive) and -0.48% (inactive) in test [1] (setting [6]). For the same compound, in the test with astro, the Potency result is “inactive”. Besides, the max response in test [2] was -2.68% (inactive). Also, in test [3], the result was inactive.

In the case of `COC(=O)CC[C@H](N)C(=O)O`, the activity, negative = cell killing in test [1] (setting [4]) is -13.7% (inactive); in test [1] (setting [5]), -12.9% (inactive). Moreover, the Potency result with astro is “inactive”.

Regarding `CCCCCCCCCCCCCCCCCC(=O)OC[C@@H](O)[C@H]1OC[C@H](O)[C@H]1O`, the activity, negative = cell killing in test [1] (setting [4]) is 3.83% (inactive); in test [1] (setting [5]) it was 2.86% (inactive); in test [1] (setting [6]), -1.68% (inactive). The Potency entry in the test with astro was “inactive”. Also, the max response in test [2] is 2.96% (inactive).

As for `NC(=O)OCC(O)COc1ccc(Cl)cc1` (stereo not drawn), the activity, negative = cell killing in test [1] (at 20 µM (top of the series), tumour line C) was 0.2% (inactive); in test [1] (at 21.2 µM (top of the series), tumour line B), -15.4% (inactive); in test [1] (at 21.2 µM (top of the series), tumour line D), -22.6% (inactive). Besides, in the test with astro, the Potency entry is “inactive”.

Consider `OC[C@H]1O[C@@](CO)(O[C@H]2O[C@H](CO)[C@@H](O)[C@H](O)[C@H]2O)[C@@H](O)[C@@H]1O`, for which the activity, negative = cell killing in test [1] (setting [4]) was -5.09% (inactive); in test [1] (setting [5]) it was -14.4% (inactive); in test [1] (setting [6]), -22.3% (inactive). In addition, the Potency result in the test with astro was “inactive”. Also, the max response in test [2] is 1.07% (inactive). Moreover, the result in test [3] was inactive.

As for `CC(C)(Oc1ccc(C2CCCc3ccccc32)cc1)C(=O)O` (stereo not drawn), the activity, negative = cell killing is -18.2% (inactive) in test [1] (setting [4]); -16.7% (inactive) in test [1] (setting [5]); -21.9% (inactive) in test [1] (at 46 µM (top of the series), tumour line A). In the test with astro, the Potency entry was “inactive”.

Consider `CN[C@H](CC(C)C)C(=O)N[C@H]1C(=O)N[C@@H](CC(N)=O)C(=O)N[C@H]2C(=O)N[C@H]3C(=O)N[C@H](C(=O)N[C@@H](C(=O)O)c4cc(O)cc(O)c4-c4cc3ccc4O)[C@H](O)c3ccc(c(Cl)c3)Oc3cc2cc(c3O[C@@H]2O[C@H](CO)[C@@H](O)[C@H](O)[C@H]2O[C@H]2C[C@](C)(N)C(O)[C@H](C)O2)Oc2ccc(cc2Cl)[C@H]1O` (stereo partly drawn), for which the activity, negative = cell killing in test [1] (setting [4]) is -21.4% (inactive) and -13.5% (inactive); in test [1] (setting [5]), -14.4% (inactive) and -8.53% (inactive); in test [1] (setting [6]), -11% (inactive) and 8.66% (inactive). In the test with astro, the Potency result is “inactive”.

As for `CC(=O)N[C@@H](C=O)[C@@H](O)[C@H](O)[C@H](O)CO`, the values for the activity, negative = cell killing in test [1] (setting [4]), in test [1] (setting [5]) and in test [1] (setting [6]) were -6.52% (inactive), -3.57% (inactive) and -2.77% (inactive), respectively. Further, the Potency result with astro is “inactive”.

`CC(C)(C)CC(C)(C)c1ccc(OCCO)cc1`: the activity, negative = cell killing was -26.2% (inactive) in test [1] (setting [4]) and -20.5% (inactive) in test [1] (setting [6]). Further, in test [1] (tumour line D), the Potency was 10 µM (active). Besides, the max response in test [2] is -14.4% (inactive).

For the compound `CC[C@H]1NC(=O)[C@@H](NC(=O)c2ncccc2O)[C@@H](C)OC(=O)[C@H](c2ccccc2)NC(=O)[C@@H]2CC(=O)CCN2C(=O)[C@H](Cc2ccccc2)N(C)C(=O)[C@@H]2CCCN2C1=O`, the results for the activity, negative = cell killing in test [1] (setting [4]), in test [1] (setting [5]) and in test [1] (setting [6]) were -1.4% (inactive), 17.7% (inactive) and -11% (inactive), respectively. Further, the Potency entry in the test with astro was “inactive”.

Take `OCCOCCOCCO`: the figures for the activity, negative = cell killing in test [1] (setting [4]), in test [1] (setting [5]) and in test [1] (setting [6]) were -6.55% (inactive), -3.68% (inactive) and 4.43% (inactive), respectively. Also, the Potency entry with astro is “inactive”. Moreover, in test [2], the max response is 0.109% (inactive) and -2.24% (inactive).

`[O-][N+](=Nc1ccccc1)c1ccccc1`: the activity, negative = cell killing was -12.7% (inactive) in test [1] (setting [4]), -9.27% (inactive) in test [1] (setting [5]) and -6.88% (inactive) in test [1] (setting [6]). Besides, the Potency entry in the test with astro is “inactive”. For the same compound, the compound was classed as inactive in test [3].
